Tests used:
[1] = tested on: Vero E6 infected with SARS-CoV-2; test: morphology score (similarity to uninfected cells); higher = more like uninfected cells; conditions: 24 h
[2] = tested on: Vero E6 infected with SARS-CoV-2; test: SARS-CoV-2 infection rate relative to infected DMSO; higher = more infection, active = 60 or less; conditions: 24 h

| SMILES | morphology score [1] | SARS-CoV-2 infection rate [2] |
| --- | --- | --- |
| O=C(O)CCc1nc(-c2ccccc2)c(-c2ccccc2)o1 [oxaprozin] (10 µM) | -0.00592 | 116% (inactive) |
| O=C1c2c(O)cc(O)cc2O[C@H](c2cc(O)c(O)c(O)c2)[C@H]1O [dihydromyricetin] (10 µM) | -0.0984 | 108% (inactive) |
| CSCC1CN(/N=C/c2ccc([N+](=O)[O-])o2)C(=O)O1 (configuration not stated) [inimur] (10 µM) | 0.187 | 92% (inactive) |
| N=C(N)N/N=C/c1c(Cl)cccc1Cl [guanaben-acetate] (10 µM) | -0.127 | 114% (inactive) |
| O=[N+]([O-])c1nccn1CC(O)CN1CCCCC1 (configuration not stated) [pimonidazole] (10 µM) | 0.0622 | 108% (inactive) |
| CC(=O)NC1N=C(c2ccccc2)c2ccccc2NC1=O (configuration not stated) (10 µM) | 0.189 | 105% (inactive) |
| CCCc1nc2c(C)cc(-c3nc4ccccc4n3C)cc2n1Cc1ccc(-c2ccccc2C(=O)O)cc1 [telmisartan] (10 µM) | 0.215 | 100% (inactive) |
| CCn1cc(C(=O)O)c(=O)c2cnc(N3CCNCC3)nc21 [pipemidic-acid] (10 µM) | 0.136 | 102% (inactive) |
| CN(C)CCCn1cc(C2=C(c3c[nH]c4ccccc34)C(=O)NC2=O)c2ccccc21 (0.833333 µM) | -0.0102 | 104% (inactive) |
| N=C(NCCCCCCNC(=N)NC(=N)Nc1ccc(Cl)cc1)NC(=N)Nc1ccc(Cl)cc1 [chlorhexidine] (0.833333 µM) | 0.277 | 58% (active) |
| CC(C)(CC(=O)N1CCCC1)NCC(=O)N1C[C@@H](F)C[C@H]1C#N (10 µM) | 0.0148 | 102% (inactive) |
| O=C(OCC(O)CO)c1ccccc1Nc1ccnc2c(C(F)(F)F)cccc12 (configuration not stated) [floctafenine] (10 µM) | -0.157 | 106% (inactive) |
| COc1cc2c(c(OC)c1OC)-c1c(cc3c(c1OC)OCO3)CC(C)C(C)C2 (configuration not stated) [schisandrin-B] (10 µM) | 0.244 | 99.5% (inactive) |
| CNS(=O)(=O)CCc1ccc2[nH]cc(C3CCN(C)CC3)c2c1 [naratriptan] (10 µM) | 0.0727 | 104% (inactive) |
| CN1CCC(=C2c3ccccc3CCc3sccc32)CC1 [pizotifen] (10 µM) | 0.285 | 94.5% (inactive) |
| Cn1cc(-c2ccc(F)c(C(F)(F)F)c2)nc1C1CCN(c2ncnc3[nH]ncc23)CC1 (10 µM) | 0.119 | 110% (inactive) |
| O=C(O)c1cc2cccc([N+](=O)[O-])c2[nH]1 (10 µM) | -0.0876 | 100% (inactive) |
| CC(=O)OC[C@H]1O[C@@H]([S-])[C@H](OC(C)=O)[C@@H](OC(C)=O)[C@@H]1OC(C)=O.CCP(CC)CC.[Au+] [auranofin] (0.833333 µM) | 0.3 | 79% (inactive) |
| Oc1cc(O)c2c(c1)O[C@H](c1ccc(O)c(O)c1)[C@@H](O)C2 [cianidanol] (10 µM) | -0.0417 | 110% (inactive) |
| C=C1/C(=C\C=C2/CCC[C@]3(C)[C@@H]([C@H](C)CCCC(C)C)CC[C@@H]23)C[C@@H](O)C[C@@H]1O [alfacalcidol] (10 µM) | 0.0852 | 98% (inactive) |
| CCC1(C)CC(=O)NC1=O (configuration not stated) [ethosuximide] (10 µM) | 0.0477 | 104% (inactive) |

| SMILES | morphology score [1] | SARS-CoV-2 infection rate [2] |
| --- | --- | --- |
| O=C(NNC(=O)c1ccc(CNS(=O)(=O)c2ccc(F)c(Cl)c2)cc1)c1ccccc1 (10 µM) | -0.0845 | 114% (inactive) |
| C#C[C@]1(O)C=C[C@H]2[C@@H]3CCC4=CC(=O)CC[C@@H]4[C@H]3CC[C@@]21CC [gestodene] (10 µM) | 0.149 | 107% (inactive) |
| CC(C)(C)NCC(O)c1ccccc1Cl (configuration not stated) [tulobuterol] (10 µM) | -0.0152 | 115% (inactive) |
| O=C(O)CCCN1C(=O)c2cccc3cccc(c23)C1=O [isodibut] (10 µM) | 0.205 | 104% (inactive) |
| O=C(/C=C\n1cnc(-c2cc(C(F)(F)F)cc(C(F)(F)F)c2)n1)N1CC(F)(F)C1 (10 µM) | -0.303 | 116% (inactive) |
| Cc1nnc(C(C)C)n1C1C[C@H]2CC[C@@H](C1)N2CC[C@H](NC(=O)C1CCC(F)(F)CC1)c1ccccc1 (stereo in doubt) [maraviroc] (10 µM) | 0.145 | 112% (inactive) |
| CCOP(=S)(OCC)Oc1cc(C)nc(C(C)C)n1 [dimpylate] (10 µM) | -0.0379 | 116% (inactive) |
| CCN1CCN(C(=O)N[C@@H](C(=O)N[C@@H]2C(=O)N3[C@@H]2SC(C)(C)[C@@H]3C(=O)O)c2ccccc2)C(=O)C1=O [piperacillin] (10 µM) | 0.11 | 96% (inactive) |
| Oc1ccc(-c2nc3cc(O)cc(Br)c3o2)cc1 (10 µM) | 0.128 | 94.5% (inactive) |
| CN(c1ccccc1CNc1nc(Nc2ccc3c(c2)CC(=O)N3)ncc1C(F)(F)F)S(C)(=O)=O (10 µM) | 0.0447 | 114% (inactive) |
| O=C(/C=C/C=C/c1ccc2c(c1)OCO2)N1CCCCC1 [piperine] (10 µM) | 0.0346 | 97.5% (inactive) |
| COc1cc(OC)c(C(=O)CCCN2CCCC2)c(OC)c1 [buflomedil] (10 µM) | 0.0545 | 102% (inactive) |
| CC1(C)CC(O)CC(C)(C)N1[O] [tempol] (10 µM) | 0.209 | 97% (inactive) |
| CCn1cnc2c(Nc3cccc(Cl)c3)nc(N[C@@H]3CCCC[C@@H]3N)nc21 (0.833333 µM) | -0.35 | 114% (inactive) |
| C=CCN1CC[C@]23c4c5ccc(O)c4O[C@H]2/C(=N/NC(=O)c2ccccc2)CC[C@@]3(O)[C@H]1C5 [naloxone-benzoylhydrazone] (10 µM) | 0.0722 | 110% (inactive) |
| Cn1cnnc1Sc1c([N+](=O)[O-])ncn1C (10 µM) | 0.299 | 87% (inactive) |
| C[N+]1(C)[C@@H]2C[C@@H](OC(=O)C(O)(c3cccs3)c3cccs3)C[C@H]1[C@@H]1O[C@@H]12 [tiotropium] (10 µM) | 0.0776 | 100% (inactive) |
| CS(=O)(=O)Nc1ccc(-c2coc3cc(OCc4cccc(C(=O)O)c4)ccc3c2=O)cc1 (10 µM) | 0.0543 | 97% (inactive) |
| Cc1ccc(Cl)c(OCC(O)CNC(C)(C)C)c1 (configuration not stated) [bupranolol] (10 µM) | -0.00864 | 111% (inactive) |
| CCN(CC)C(=O)N[C@H]1C=C2c3cccc4[nH]cc(c34)C[C@H]2N(C)C1 [lisuride] (10 µM) | -0.111 | 110% (inactive) |
| O=C(O)C[CH2][Ge](=[O])[O][Ge](=[O])[CH2]CC(=O)O [propagermanium] (10 µM) | 0.128 | 94% (inactive) |

| SMILES | morphology score [1] | SARS-CoV-2 infection rate [2] |
| --- | --- | --- |
| CN1[C@@H]2CC[C@H]1C[C@@H](OC(=O)[C@H](CO)c1ccccc1)C2 [hyoscyamine] (10 µM) | 0.139 | 90.5% (inactive) |
| CC[C@H]1[C@@H](O)[C@@H]2[C@H](CC[C@]3(C)[C@@H]([C@H](C)CCC(=O)O)CC[C@@H]23)[C@@]2(C)CC[C@@H](O)C[C@@H]12 [obeticholic-acid] (10 µM) | 0.174 | 101% (inactive) |
| CC(C)NCC(O)c1ccccc1Cl (configuration not stated) [clorprenaline] (10 µM) | 0.125 | 96.5% (inactive) |
| CC1(C)[C@@H]2C[C@@H](O)[C@@](C)(O)[C@H]1C2 [2,3-cis/exo-pinanediol] (10 µM) | 0.0892 | 95.5% (inactive) |
| CC(=O)c1c(C)c2cnc(Nc3ccc(N4CCNCC4)cn3)nc2n(C2CCCC2)c1=O [palbociclib] (10 µM) | 0.0925 | 108% (inactive) |
| CCOc1cc(C(=O)Nc2ccc(Cl)c(-c3nc4ccccc4[nH]3)c2)cc(OCC)c1OCC (10 µM) | -0.0242 | 100% (inactive) |
| CCCn1c(=O)c2nc(-c3ccccc3)[nH]c2n(CCC)c1=O [1,3-dipropyl-8-phenylxanthine] (10 µM) | 0.102 | 104% (inactive) |
| C#C[C@]1(O)CC[C@H]2[C@@H]3CCC4=CC(=O)CC[C@]4(C)[C@H]3CC[C@@]21C [ethisterone] (10 µM) | -0.0671 | 107% (inactive) |
| CCc1cc2c(cc1CC)CC(NC[C@H](O)c1ccc(O)c3[nH]c(=O)ccc13)C2 [indacaterol] (10 µM) | 0.0532 | 114% (inactive) |
| CNC1CC(N)C(O)C(OC2OC(CO)C(O)C3OC4(OC(C(N)CO)C(O)C(O)C4O)OC23)C1O (configuration not stated) [Hygromycin B] (10 µM) | 0.0213 | 86.5% (inactive) |
| O=C(O)[C@]1(Cc2cccc(Nc3nccs3)n2)CC[C@@H](Oc2cccc(Cl)c2F)CC1 (0.833333 µM) | 0.175 | 106% (inactive) |
| NCCCCCNCC12CC3CC(CC(C3)C1)C2 (10 µM) | 0.229 | 97.5% (inactive) |
| C=CC(=O)N1CCC[C@@H](n2nc(-c3ccc(Oc4ccccc4)cc3)c3c(N)ncnc32)C1 [ibrutinib] (10 µM) | 0.197 | 109% (inactive) |
| Cc1c(CN2CCN(C(=O)[C@H](C)O)CC2)sc2c(N3CCOCC3)nc(-c3cnc(N)nc3)nc12 (10 µM) | -0.0562 | 113% (inactive) |
| C[C@H]1N=C(N(C)C)N=C(N)N1 [imeglimin] (10 µM) | 0.0246 | 99% (inactive) |
| CCCCCCCCCCCCCCCc1cccc(OCC(=O)NCCO)c1 (10 µM) | -0.00804 | 106% (inactive) |
| Fc1cc(F)c2c(c1)[C@H]1C=CC[C@H]1C(c1cccnc1)N2 (some centres not stated) [Golgicide A] (0.833333 µM) | 0.281 | 104% (inactive) |
| C1CCN2C[C@@H]3C[C@@H](CN4CCCC[C@@H]34)[C@H]2C1 [sparteine-sulfate] (10 µM) | 0.00477 | 112% (inactive) |
| OC[C@H]1O[C@@H](Oc2ccc(O)cc2)[C@H](O)[C@@H](O)[C@@H]1O [arbutin] (10 µM) | 0.104 | 104% (inactive) |
